Inconclusive results are not listed. Where a call stands in place of a potency, no number is given. Activity calls are given as the source filed them. The call rests on the fitted dose curve; in most records, active means well fitted activation curve with a large enough effect in the repeat runs; inconclusive means weak or mixed curves, or effect the other way; inactive means no such curve, though single readings can be large or run the other way.
assay: qHTS assay to identify small molecule agonists of the estrogen related receptor signaling pathway with the pleiotropic PPARgamma coactivator (PGC) from Tox21 10K library (AID 1224842); conditions: PGC/ERR reporter cell line, luciferase ONE-Glo, 18 h; series mostly up to 92.4 µM; further: nearly all actives have a fitted effect of over 15% in size
Source text: National Center for Advancing Translational Sciences [NCATS] NIH Chemical Genomics Center [NCGC] U.S. Environmental Protection Agency [EPA] National Institutes of Environmental Health Sciences [NIEHS] National Toxicology Program [NTP] Assay overview: Estrogen related receptors (ERRs), the first orphan nuclear receptors discovered, play an important role in the control of cellular energy metabolism. ERRs are required for high-energy production in response to the environmental challenges. The pleiotropic PPARgamma coactivator (PGC) is a major partner of ERR and a key regulator in energy homeostasis. Together they have been implicated in the etiology of metabolic disorders such as Type 2 diabetes and metabolic syndrome. ERR-alpha was also identified as an adverse marker for breast cancer progression; ERR-alpha-positive tumors have a poor prognosis. To screen and to identify environmental compounds that perturb the PGC/ERR signaling pathways could provide valuable information for potential therapeutic or preventive measures in the treatment of metabolic disease. For identifying PGC/ERR agonists, PGC/ERR cell line (provided by NTP) has been used to screen Tox21 10K library.
Assay Protocol Summary: The PGC/ERR cells were dispensed at 2,000 cells/5 ul/well in 1536-well white plates using a Multidrop dispenser. After the assay plates were incubated at a 37 C/5% CO2 incubator for 6 hours, 23 nL of compounds dissolved in DMSO, positive and negative controls or DMSO only was transferred to the assay plate by a pin tool. The plates were incubated at 37 C for 18 hours. 4 ul/well of One-Glo reagent was added into the assay plates using a Flying Reagent Dispenser. After 30-minute incubation at room temperature, the luminescence intensity in the plates was measured using a ViewLux plate reader.
Potency means the concentration at half of the fitted maximal effect.

Q: For `CN1CCCN=C1COC(=O)C(O)(c1ccccc1)C1CCCCC1` (stereo not given), which Potency is on record?
A: Its Potency is “inactive”.

Q: For `CCCCCCC(C)(C)C(=O)O`, which Potency is on record?
A: The Potency was “inactive”.

Q: With `N#[N+]c1ccc2c(S(=O)(=O)[O-])cccc2c1O` as the molecule, how does the Potency read?
A: Its Potency is “inactive”.

Q: Which Potency does the source give for `C[C@H]1C[C@H](O)c2ccsc2S1(=O)=O` here?
A: The Potency was “inactive”.

Q: For `CC(C)C=O`, which Potency is on record?
A: The Potency was “inactive”.

Q: With `Cc1[nH]cnc1CN1CCc2c(c3ccccc3n2C)C1=O` as the molecule, how does the Potency read?
A: Its Potency is “inactive”.

Q: With `CCOc1cccc(-n2cc(C(=O)N3CCN(c4cc(C(=O)O)c5ccccc5c4)CC3)nc2-c2ccc(C)cc2)c1` as the molecule, how does the Potency read?
A: Its Potency is “inactive”.

Q: Which Potency does the source give for `c1csc(SSc2cccs2)c1` here?
A: The Potency was “inactive”.

Q: For `CCC(C)COC(C)=O` (stereo not given), which Potency is on record?
A: The Potency was “inactive”.

Q: With `O=C1c2ccccc2C(=O)C1(O)O` as the molecule, how does the Potency read?
A: The Potency was “inactive”.

Q: For `C[C@@H]1CC(=O)NN=C1c1ccc(NN=C(C#N)C#N)cc1`, which Potency is on record?
A: Its Potency is “inactive”.

Q: For `OC1(c2ccccc2)CCNCC1`, which Potency is on record?
A: Its Potency is “inactive”.

Q: For `NC(=O)c1ccncc1`, which Potency is on record?
A: Its Potency is “inactive”.

Q: With `COc1cc(C(=O)NC2CCN(C)CC2)ccc1Nc1ncc2c(n1)N(C1CCCC1)CC(F)(F)C(=O)N2C` as the molecule, how does the Potency read?
A: The Potency was 2.5 µM (active).

Q: Which Potency does the source give for `COc1ccccc1NC(=O)c1cc2ccccc2cc1O` here?
A: The Potency was “inactive”.

Q: For `CCCCCC[C@@H](O)C/C=C\CCCCCCCC(=O)O`, which Potency is on record?
A: The Potency was “inactive”.

Q: Which Potency does the source give for `CC(C)(C)CC(=O)OCC(=O)[C@@]1(O)CC[C@H]2[C@@H]3CCC4=CC(=O)C=C[C@]4(C)[C@H]3[C@@H](O)C[C@@]21C` here?
A: Its Potency is “inactive”.

Q: For `O=C1Cc2ccccc2N1c1c(Cl)cccc1Cl`, which Potency is on record?
A: The Potency was “inactive”.

Q: With `C=C(C)[C@@H]1CCC2=CCC[C@@H](C)[C@]2(C)C1` as the molecule, how does the Potency read?
A: The Potency was “inactive”.

Q: For `CC1CC(OC(=O)C(O)c2ccccc2)CC(C)(C)N1C` (stereo not given), which Potency is on record?
A: The Potency was “inactive”.

Q: For `O=C(O)CCc1nc(-c2ccccc2)c(-c2ccccc2)o1`, which Potency is on record?
A: The Potency was “inactive”.

Q: For `CC(=O)[C@H]1[C@H](C#N)C[C@H]2[C@@H]3CC=C4C[C@@H](O)CC[C@]4(C)[C@H]3CC[C@@]21C`, which Potency is on record?
A: The Potency was “inactive”.

Q: Which Potency does the source give for `CCOC(=O)/C=C/C(=O)OCC` here?
A: The Potency was “inactive”.

Q: Which Potency does the source give for `C[C@]12CC[C@@H]3c4ccc(O)cc4CC[C@H]3[C@@H]1CC[C@@H]2OC(=O)CCC1CCCC1` here?
A: The Potency was “inactive”.

Q: For `OC[C@H]1O[C@@H](n2cnc3c(=S)nc[nH]c32)[C@H](O)[C@@H]1O`, which Potency is on record?
A: Its Potency is “inactive”.

Q: With `O=C1c2ccccc2C(=O)C1c1ccc(Br)cc1` as the molecule, how does the Potency read?
A: The Potency was 13.3 µM (active).

Q: Which Potency does the source give for `C=C(C)C(=O)OCCOCCOC(=O)C(=C)C` here?
A: Its Potency is “inactive”.

Q: Which Potency does the source give for `C[C@H]1c2cccc(O)c2C(O)=C2C(=O)[C@]3(O)C(O)=C(C(N)=O)C(=O)[C@@H](N(C)C)[C@@H]3[C@@H](O)[C@@H]21` here?
A: Its Potency is “inactive”.

Q: With `O=c1cc(-c2ccccc2)oc2ccc3ccccc3c12` as the molecule, how does the Potency read?
A: The Potency was 0.243 µM (active).

Q: Which Potency does the source give for `CN1C[C@H](C(=O)N[C@]2(C)O[C@@]3(O)[C@@H]4CCCN4C(=O)[C@H](Cc4ccccc4)N3C2=O)C[C@@H]2c3cccc4[nH]cc(c34)C[C@H]21` here?
A: The Potency was “inactive”.

Q: For `COc1ccc(OC(=O)N(CC(=O)O)Cc2ccc(OCCc3nc(-c4ccccc4)oc3C)cc2)cc1`, which Potency is on record?
A: The Potency was “inactive”.

Q: For `O=C1Cc2cc(Cl)ccc2N1`, which Potency is on record?
A: Its Potency is “inactive”.

Q: For `CCOC(=O)c1ccc(I)cc1`, which Potency is on record?
A: Its Potency is 4.9 µM (active).

Q: For `CC(C)=CCC/C(C)=C/CC/C(C)=C/CCC(=O)OC/C=C(\C)CCC=C(C)C`, which Potency is on record?
A: The Potency was “inactive”.

Q: Which Potency does the source give for `C=COCC(C)C` here?
A: Its Potency is “inactive”.

Q: With `CCCCCC[C@@H](O)C/C=C\CCCCCCCC(=O)OCC(O)CO` (stereo not given in full) as the molecule, how does the Potency read?
A: Its Potency is “inactive”.

Q: Which Potency does the source give for `C/C=C\C/C=C/CCCCCCCCOC(C)=O` here?
A: The Potency was “inactive”.

Q: Which Potency does the source give for `Cc1c(C)c2c(c(C)c1OC(=O)CCC(=O)OCCO)CC[C@@](C)(CCC[C@H](C)CCC[C@H](C)CCCC(C)C)O2` here?
A: The Potency was “inactive”.

Q: Which Potency does the source give for `CC(=O)Nc1ccc(C)cc1C` here?
A: Its Potency is “inactive”.

Q: For `O=C(CCc1ccc(O)cc1)c1c(O)cc(O)cc1O`, which Potency is on record?
A: The Potency was “inactive”.

Source: PubChem BioAssay (Tox21)
